Activity calls are given as the source filed them. The calls were made as follows: active = hit-call score of the fitted dose curve at least 0.9, where 1 is the maximum; inactive = score below 0.9.

Read-out in assay [1]: Tissue plasminogen activator (tPA), PLAT (gene 5327)
In words: BSK_BE3C_tPA: BioMAP Diversity Plus: BE3C Assay for Tissue plasminogen activator (tPA) Biomarker Activity (AID 2283041).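 Also: tPA level quantified by ELISA one day after compound addition.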 As to conditions: primary human bronchial epithelial cells; actives raise or lower the signal. Put shortly:
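Primary human bronchial epithelial cells in the BE3C system, exposed to compound for 24 h. tPA was quantified by ELISA; DMSO served as baseline, with gain or loss of signal fitted. Cytotoxicity checked in parallel cultures by SRB total-protein staining.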

Read-out in assay [2]: Interleukin-8 (IL8), CXCL8 (gene 3576)
The assay can be described thus: BSK_CASM3C_IL8: BioMAP Diversity Plus: CASM3C Assay for Interleukin-8 (IL8) Biomarker Activity (AID 2283042).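 Also: IL-8 protein level quantified by ELISA.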 Particulars: primary human coronary artery smooth muscle cells; actives raise or lower the signal.

Read-out in assay [3]: Human Leukocyte Antigen - DR isotype (HLADR), HLA-DRA (gene 3122)
The assay can be described thus: BSK_CASM3C_HLADR: BioMAP Diversity Plus: CASM3C Assay for Human Leukocyte Antigen - DR isotype (HLADR) Biomarker Activity (AID 2283043).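 Also: cell-surface HLA-DR protein level quantified by ELISA.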 As to conditions: primary human coronary artery smooth muscle cells; actives raise or lower the signal.

Read-out in assay [4]: Macrophage colony-stimulating factor (MCSF), CSF1 (gene 1435)
In words: BSK_CASM3C_MCSF: BioMAP Diversity Plus: CASM3C Assay for Macrophage colony-stimulating factor (MCSF) Biomarker Activity (AID 2283044).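 Also: M-CSF protein amount quantified by ELISA after 24 h exposure.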 Particulars: primary human coronary artery smooth muscle cells; actives raise or lower the signal.

Read-out in assay [5]: Low-density lipoprotein receptor (LDLR), LDLR (gene 3949)
The assay can be described thus: BSK_CASM3C_LDLR: BioMAP Diversity Plus: CASM3C Assay for Low-density lipoprotein receptor (LDLR) Biomarker Activity (AID 2283045).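 Also: LDLR protein level on the cell surface quantified by ELISA.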 As to conditions: primary human coronary artery smooth muscle cells; actives raise or lower the signal.

Read-out in assay [6]: Monocyte Chemoattractant Protein-1 (MCP1), CCL2 (gene 6347)
The assay can be described thus: BSK_CASM3C_MCP1: BioMAP Diversity Plus: CASM3C Assay for Monocyte Chemoattractant Protein-1 (MCP1) Biomarker Activity (AID 2283046).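 Also: MCP-1 level quantified by ELISA 24 h after dosing.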 As to conditions: primary human coronary artery smooth muscle cells; actives raise or lower the signal.

Assay [7] is described as follows: BSK_CASM3C_Proliferation: Cell Proliferation Assessment in the BioMAP Diversity Plus: CASM3C Assay (AID 2283047).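 Also: sulforhodamine B total protein stain as relative cell number at 560 nm; sub-confluent cells exposed 48 h before staining; fitted both ways against DMSO so gain or loss of cell number.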 Particulars: primary human coronary artery smooth muscle cells.
Read-out in assay [8]: Monokine induced gamma interferon (MIG), CXCL9 (gene 4283)
The assay can be described thus: BSK_CASM3C_MIG: BioMAP Diversity Plus: CASM3C Assay for Monokine induced gamma interferon (MIG) Biomarker Activity (AID 2283048).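 Also: MIG protein level measured by ELISA.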 As to conditions: primary human coronary artery smooth muscle cells; actives raise or lower the signal.

Read-out in assay [9]: serum amyloid A (SAA), SAA1 (gene 6288)
In words: BSK_CASM3C_SAA: BioMAP Diversity Plus: CASM3C Assay for serum amyloid A (SAA) Biomarker Activity (AID 2283049).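 Also: SAA protein level quantified by ELISA.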 As to conditions: primary human coronary artery smooth muscle cells; actives raise or lower the signal.

A short description of assay [10]: BSK_CASM3C_SRB: Viability Assessment in the BioMAP Diversity Plus: CASM3C Assay (AID 2283050). Particulars: primary human coronary artery smooth muscle cells.
Read-out in assay [11]: Thrombomodulin, THBD (gene 7056)
In words: BSK_CASM3C_Thrombomodulin: BioMAP Diversity Plus: CASM3C Assay for Thrombomodulin Biomarker Activity (AID 2283051).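 Also: thrombomodulin protein level measured by ELISA 24 h after dosing.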 As to conditions: primary human coronary artery smooth muscle cells; actives raise or lower the signal.

Read-out in assay [12]: Tissue Factor, F3 (gene 2152)
In words: BSK_CASM3C_TissueFactor: BioMAP Diversity Plus: CASM3C Assay for Tissue Factor Biomarker Activity (AID 2283052).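 Also: cell surface tissue factor protein level read by ELISA.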 As to conditions: primary human coronary artery smooth muscle cells; actives raise or lower the signal.

Read-out in assay [13]: Interferon-gamma inducible Protein 10 (IP10), CXCL10 (gene 3627)
The assay can be described thus: BSK_hDFCGF_IP10: BioMAP Diversity Plus: hDFCGF Assay for Interferon-gamma inducible Protein 10 (IP10) Biomarker Activity (AID 2283053). As to conditions: primary human foreskin fibroblasts; actives raise or lower the signal. The method, boiled down:
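Primary human foreskin fibroblasts exposed to chemicals for 24 h. IP-10 measured by ELISA; changes fitted bidirectionally against DMSO baseline.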

Read-out in assay [14]: Urokinase-type plasminogen activator receptor (uPAR), PLAUR (gene 5329)
The assay can be described thus: BSK_CASM3C_uPAR: BioMAP Diversity Plus: CASM3C Assay for Urokinase-type plasminogen activator receptor (uPAR) Biomarker Activity (AID 2283054).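 Also: cell-surface uPAR protein level quantified by ELISA.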 As to conditions: primary human coronary artery smooth muscle cells; actives raise or lower the signal.

Read-out in assay [15]: Vascular cell adhesion molecule 1 (VCAM1), VCAM1 (gene 7412)
In words: BSK_CASM3C_VCAM1: BioMAP Diversity Plus: CASM3C Assay for Vascular cell adhesion molecule 1 (VCAM1) Biomarker Activity (AID 2283055).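 Also: VCAM-1 protein level quantified by ELISA on the cells.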 Particulars: primary human coronary artery smooth muscle cells; actives raise or lower the signal.

Read-out in assay [16]: Collagen III, COL3A1 (gene 1281)
The assay can be described thus: BSK_hDFCGF_CollagenIII: BioMAP Diversity Plus: hDFCGF Assay for Collagen III Biomarker Activity (AID 2283056). As to conditions: primary human foreskin fibroblasts; actives raise or lower the signal. The method, boiled down:
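Response relative to DMSO, fitted in both directions, reflects ELISA-measured collagen III in human primary skin fibroblasts 24 h after compound addition.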

Read-out in assay [17]: Epidermal growth factor receptor (EGFR), EGFR (gene 1956)
The assay can be described thus: BSK_hDFCGF_EGFR: BioMAP Diversity Plus: hDFCGF Assay for Epidermal growth factor receptor (EGFR) Biomarker Activity (AID 2283057). As to conditions: primary human foreskin fibroblasts; actives raise or lower the signal. Put shortly: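 Primary human foreskin fibroblasts (hDFCGF system), sampled 24 h after dosing; EGFR quantified by ELISA. Bidirectional fit relative to DMSO baseline; SRB total-protein staining in parallel cultures for cytotoxicity.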

Read-out in assay [18]: Interleukin-8 (IL8), CXCL8 (gene 3576)
The assay can be described thus: BSK_hDFCGF_IL8: BioMAP Diversity Plus: hDFCGF Assay for Interleukin-8 (IL8) Biomarker Activity (AID 2283058). As to conditions: primary human foreskin fibroblasts; actives raise or lower the signal. Put shortly:
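Fibroblast monolayers (human foreskin, hDFCGF) received test chemical for 24 h before ELISA detection of IL-8; either increases or decreases relative to DMSO count as activity.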

Assay [19] in a line: BSK_hDFCGF_Proliferation: Cell Proliferation Assessment in the BioMAP Diversity Plus: hDFCGF Assay (AID 2283059).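 Also: curves fitted for both rise and fall of signal versus DMSO baseline.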 As to conditions: primary human foreskin fibroblasts. Put shortly: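 This proliferation readout used SRB total-protein staining of human foreskin fibroblasts […], normalized to DMSO with bidirectional curve fitting.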
Read-out in assay [20]: Macrophage colony-stimulating factor (MCSF), CSF1 (gene 1435)
The assay can be described thus: BSK_hDFCGF_MCSF: BioMAP Diversity Plus: hDFCGF Assay for Macrophage colony-stimulating factor (MCSF) Biomarker Activity (AID 2283060). As to conditions: primary human foreskin fibroblasts; actives raise or lower the signal. Put shortly: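 fibroblasts (human foreskin, primary), 24 h post-dose; M-CSF by ELISA; bidirectional fit, DMSO = baseline.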

As usually defined, the AC50 is the midpoint of the concentration-response curve, whichever way the signal moves. Consider `CCCCC(CC)C(=O)OCCOCCOCCOC(=O)C(CC)CCCC` (stereo not given), for which the result in [1], in assay [2], in assay [3], in [4], in assay [5] and in assay [6] was inactive. Further, the outcome in assay [7], in assay [8], in [9], in [10], in assay [12] and in assay [13] was inactive. Moreover, the result in [14], in assay [15], in assay [17] and in [18] was inactive. For the same compound, the AC50 in [11] was 20 µM (active); in assay [16], 20 µM (active); in assay [19], 11 µM (active); in assay [20], 10.7 µM (active).

As to `CCCCOC(=O)c1ccccc1`, the result in [1], in assay [2], in assay [3], in [4], in [5] and in [6] was inactive. The outcome in assay [7], in assay [8], in [9], in assay [10], in assay [11] and in assay [12] was inactive. The outcome in [13], in [14], in assay [15], in [16], in assay [17] and in assay [18] was inactive. Further, the result in assay [19] and in [20] was inactive.

On to `O=C(Cl)C(F)(F)C(F)(F)C(F)(F)C(=O)Cl`, for which the outcome in assay [1], in assay [2], in assay [3], in [4], in assay [5] and in assay [6] was inactive. The result in [7], in [8], in [9], in assay [10], in assay [11] and in [12] was inactive. For the same compound, the outcome in assay [13], in assay [14], in assay [15], in [16], in assay [17] and in assay [18] was inactive. The result in assay [19] and in assay [20] was inactive.

For the compound `CCCC(CCC)C(=O)O`, the result in assay [1], in [2], in [3], in assay [4], in assay [5] and in [6] was inactive. The result in [7], in assay [8], in [9], in [10], in assay [11] and in [12] was inactive. Moreover, the result in assay [13], in [14], in assay [15], in assay [16], in assay [17] and in [18] was inactive. Also, the result in assay [19] and in assay [20] was inactive.

With `CNC(C)=O`, the result in assay [1], in assay [2], in assay [3], in assay [4], in assay [5] and in assay [6] was inactive. In addition, the outcome in assay [7], in [8], in assay [9], in [10], in [11] and in assay [12] was inactive. The outcome in assay [13], in assay [14], in assay [15], in [16], in assay [17] and in assay [18] was inactive. Also, the result in [19] and in [20] was inactive.

Consider `CCCCCOC(C)=O`, for which the outcome in assay [1], in [2], in assay [3], in assay [4], in assay [5] and in [6] was inactive. Further, the result in assay [7], in assay [8], in assay [9], in assay [10], in assay [11] and in assay [12] was inactive. Also, the outcome in assay [13], in assay [14], in assay [15], in assay [16], in assay [17] and in [18] was inactive. For the same compound, the result in assay [19] and in [20] was inactive.

Turning to `c1ccc2ncccc2c1`, the outcome in [1], in [2], in assay [3], in assay [4], in assay [5] and in assay [6] was inactive. Also, the outcome in [7], in assay [8], in assay [9], in assay [10], in assay [11] and in [12] was inactive. The outcome in assay [13], in [14], in assay [15], in assay [16], in assay [17] and in assay [18] was inactive. Further, the result in assay [19] and in [20] was inactive.

The values above are taken from PubChem BioAssay (EPA / NIEHS).
